Screens as filed in PubChem BioAssay.
TRHR PAM: allosterically enhances the human TRH receptor. P34981. enhancement, % at 2 µM. 0.66% of 360,000 active. TRHR cells, fluo-8 calcium fluorescence, EC20 TRH enhancement; in the data active = enhancement above about 30%
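TRHR-expressing cells loaded with fluo-8 calcium dye were read kinetically (ex 480/em 530) during compound addition, then stimulated with an EC20 of TRH (10 nM final). Enhancement of the Gq-mediated intracellular calcium response was scored.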
PTHR1 ag: activates the human parathyroid hormone receptor PTHR1. Q03431. HEK293 GP2 PTHR1 cells, GloSensor cAMP luminescence, 1 h. Potency, µM (highest dose often 115 µM), most hits filed as activators. 0.075% of 410,000 active. AID 743266; also: nearly all actives have a fitted effect of over 55% in size
Target sequence (Q03431 whole entry, looked up): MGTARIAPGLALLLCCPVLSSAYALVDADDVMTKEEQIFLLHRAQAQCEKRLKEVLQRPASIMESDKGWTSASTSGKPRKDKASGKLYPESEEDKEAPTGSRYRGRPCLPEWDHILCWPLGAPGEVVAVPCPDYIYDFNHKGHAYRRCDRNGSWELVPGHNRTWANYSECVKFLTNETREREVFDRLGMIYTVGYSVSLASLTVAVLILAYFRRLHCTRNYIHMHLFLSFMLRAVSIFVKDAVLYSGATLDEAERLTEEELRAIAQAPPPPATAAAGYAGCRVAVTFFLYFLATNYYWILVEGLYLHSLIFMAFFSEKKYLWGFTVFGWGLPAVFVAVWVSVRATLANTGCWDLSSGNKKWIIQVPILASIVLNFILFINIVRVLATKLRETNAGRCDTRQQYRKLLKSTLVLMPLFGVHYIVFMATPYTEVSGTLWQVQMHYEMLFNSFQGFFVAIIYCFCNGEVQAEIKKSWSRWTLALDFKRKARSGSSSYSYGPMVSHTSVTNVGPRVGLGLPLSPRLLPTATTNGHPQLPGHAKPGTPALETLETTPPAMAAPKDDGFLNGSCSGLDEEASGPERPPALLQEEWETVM
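HEK-293-derived GP2 cells expressing PTHR1 and a GloSensor cAMP reporter, 3,000/well, plated overnight, given luciferin plus IBMX (each 0.5 mM as added) for 1 h at 37 °C, then compound for 1 h at 37 °C. Luminescence was read after 15 min at room temperature.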
GLP-1R agonist: agonists of human GLP-1 receptor. AID 624172. Potency, µM (top dose mostly 45.6 µM), actives largely listed as activators. 0.007% of 380,000 active. HEK293 GLP-1R CRE-luciferase, luminescence, 4-6 h; cells express a hypersensitive GLP-1R form. P43220
GLP1R inv ag: acts as inverse agonist at human GLP-1 receptor. P43220. HEK293 GLP-1R CRE-luciferase, luminescence, 24 h; GLP-1R form is constitutively active. Potency, µM (doses to about 38.3 µM), most hits filed as inhibitors. 1.6% of 410,000 active. AID 624417; also: nearly all actives have a fitted effect of over 55% in size
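Readout was luciferase luminescence, measured 12 min after detection reagent at room temperature. Beforehand, GLP-1R reporter HEK293 cells had sat 12 h, then received compounds for 24 hr at 37 deg C.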
GLP1R cytotox: cytotoxic in the GLP-1 receptor inverse agonist counter-screen; HEK293 cAMP-luciferase reporter cells, luminescence, 24 h; Potency, µM (top dose mostly 38.3 µM), hits mostly inhibitors; 0.13% of 410,000 active; AID 624418;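 also: loss of luciferase light is scored as toxicity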
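Compound-treated cells are incubated 24 hr at 37 deg C under 5% CO2 after a 12 hour attachment period, then luciferase detection reagent is added and luminescence is measured following 12 min at room temperature; lowered signal indicates toxicity.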
TRHR agonist: activates the human TRH receptor. 0.18% of 360,000 active. AID 493084. TRHR cells, calcium flux fluo-8, FDSS agonist mode. activation, % at 2 µM; in the data active = activation above about 30%
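In this calcium-flux screen, cells bearing human TRHR are dye-loaded with fluo-8, baselined for 10 cycles, then exposed to library compounds; positive kinetic calcium responses during the agonist phase mark hits, with TRH as control.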
Hits are given with their value. This is a sample that favours compounds with a hit; in the whole collection about 2.4% have one here. Unless noted, calls follow the shape of the dose curve; as a rule, active = well fitted curve in the direction sought with a large enough effect; inconclusive = small, poorly fitted or top-dose-only effect, or another doubt; inactive = no such curve, though single readings can be large; an effect the other way counts as inactive or inconclusive.

O=C(CSc1cn(CC(=O)N2CCCCC2)c2ccccc12)NCc1ccccc1Cl was read as TRHR PAM inactive, PTHR1 ag inactive, GLP1R inv ag inconclusive, GLP1R cytotox inactive and TRHR agonist inactive.
`Cc1cc(C)c(-c2csc(NC(=O)c3cc([N+](=O)[O-])ccc3N3CCOCC3)n2)c(C)c1` gave TRHR PAM inactive, PTHR1 ag inactive, GLP-1R agonist inactive, GLP1R inv ag 8.9µM, GLP1R cytotox inactive and TRHR agonist inactive.
Cc1[nH]c2ccccc2c1C(=O)C(=O)N1CCOCC1 was read as TRHR PAM inactive, PTHR1 ag inactive, GLP-1R agonist inactive, GLP1R inv ag inactive, GLP1R cytotox inactive and TRHR agonist inactive.
Screening Cn1c(CSc2nc3ccccc3s2)nnc1SCC(=O)NCCN1CCOCC1 returned TRHR PAM inactive, PTHR1 ag inactive, GLP-1R agonist inactive, GLP1R inv ag inactive, GLP1R cytotox inactive and TRHR agonist inactive.
For O=C(NCc1ccccc1)c1cc2ccc3cccnc3c2[nH]1 the results were TRHR PAM 31.1, PTHR1 ag inactive, GLP1R inv ag inactive, GLP1R cytotox inactive and TRHR agonist inactive.
For Cc1cccc(C)c1NC(=O)C1(C)CN(S(C)(=O)=O)CC(=O)N1Cc1cccs1 (stereo not given) the results were PTHR1 ag inactive, GLP1R inv ag inactive and GLP1R cytotox inactive.
`Cc1ccc(C(C(=O)NCC2CCCO2)N(Cc2ccccc2)C(=O)c2ccc(-c3ccccc3)[nH]2)o1` (stereo not given) gave TRHR PAM inactive, PTHR1 ag inactive, GLP-1R agonist inactive, GLP1R inv ag inconclusive, GLP1R cytotox inactive and TRHR agonist inactive.
For COc1cccc(CSc2nc3n(n2)C(CC(C)C)C(C(=O)Nc2ccccc2OC)=C(C)N3)c1 (stereo not given) the results were TRHR PAM inactive, PTHR1 ag inactive, GLP1R inv ag inactive, GLP1R cytotox inactive and TRHR agonist inactive.
`Cc1ccc(S(=O)(=O)N(CCC(=O)NCc2ccccc2F)c2ccccc2)cc1` gave TRHR PAM inactive, PTHR1 ag inactive, GLP-1R agonist inactive, GLP1R inv ag inconclusive, GLP1R cytotox inactive and TRHR agonist inactive.
For O=C1C(=O)N(CCN2CCOCC2)C(c2ccc(F)cc2)/C1=C(/O)c1ccc(S(=O)(=O)N2CCOCC2)cc1 (stereo not given) the results were TRHR PAM inactive, PTHR1 ag inactive, GLP-1R agonist inactive, GLP1R inv ag inactive, GLP1R cytotox inactive and TRHR agonist inactive.
For Cc1[nH]ccc2cc3nc4ccccc4c3cc12 the results were PTHR1 ag inactive, GLP-1R agonist inactive, GLP1R inv ag 10µM and GLP1R cytotox inactive.
CCN(CC)C(=O)C1CCN(S(=O)(=O)c2c(C)noc2/C=C/c2cccc(C)c2)CC1 was read as TRHR PAM inactive, PTHR1 ag inactive, GLP-1R agonist inactive, GLP1R inv ag 10µM, GLP1R cytotox inactive and TRHR agonist inactive.
COc1c(Cl)cccc1-c1cn2ccccc2n1 was read as TRHR PAM inactive, PTHR1 ag inactive, GLP-1R agonist inactive, GLP1R inv ag inactive, GLP1R cytotox inactive and TRHR agonist inactive.
`CCN(CC)CC(=O)Nc1ccc2c(c1)N(C(=O)CN(CC)CC)c1ccccc1CC2` gave TRHR PAM inactive, PTHR1 ag inactive, GLP-1R agonist inactive, GLP1R inv ag inactive, GLP1R cytotox 3.98µM and TRHR agonist inactive.
`CCOc1ccc(/C=N/NC(=S)NC2CC3C=CC2C3)cc1` (stereo not given) gave TRHR PAM inactive, PTHR1 ag inactive, GLP-1R agonist inactive, GLP1R inv ag 3.2µM, GLP1R cytotox inactive and TRHR agonist inactive.
Screening CCOC(=O)c1sc(NC(=O)Nc2ccccc2Cl)cc1C returned TRHR PAM inactive, PTHR1 ag inactive, GLP-1R agonist inactive, GLP1R inv ag 7.9µM, GLP1R cytotox inconclusive and TRHR agonist inactive.
CC1CCCCN1C(=O)Cn1c(=O)n(CCC(=O)NCc2ccco2)c(=O)c2sccc21 (stereo not given) was read as TRHR PAM 35, PTHR1 ag inactive, GLP-1R agonist inactive, GLP1R inv ag inactive, GLP1R cytotox inactive and TRHR agonist inactive.
For O=C(Nc1cccc2ccccc12)/C(=C\c1cccc([N+](=O)[O-])c1)NC(=O)c1cccs1 the results were TRHR PAM inactive, PTHR1 ag inactive, GLP-1R agonist inactive, GLP1R inv ag inactive, GLP1R cytotox inactive and TRHR agonist inactive.
`CCn1ncc([N+](=O)[O-])c1C(=O)n1nc(C)cc1C` gave TRHR PAM inactive, PTHR1 ag inactive, GLP-1R agonist inactive, GLP1R inv ag inactive, GLP1R cytotox inactive and TRHR agonist inactive.
`COc1ccc(/C=C(/NC(=O)/C=C/c2ccccc2)C(=O)O)cc1` gave TRHR PAM 34, PTHR1 ag inactive, GLP-1R agonist inactive, GLP1R inv ag inactive, GLP1R cytotox inactive and TRHR agonist inactive.
Screening CC(C(=O)Nc1ccc(OC(F)(F)F)cc1)N1Cc2ccccc2C1=O (stereo not given) returned TRHR PAM inactive, PTHR1 ag 50µM, GLP1R inv ag inconclusive, GLP1R cytotox inactive and TRHR agonist inactive.
CCCCn1c(C23CC4CC(CC(C4)C2)C3)n[nH]c1=S was read as TRHR PAM inactive, PTHR1 ag inactive, GLP-1R agonist inactive, GLP1R inv ag 7.1µM, GLP1R cytotox inactive and TRHR agonist inactive.
For CCOc1cc(N2CCOCC2)c(OCC)cc1NC(=O)Cn1cnnn1 the results were PTHR1 ag inactive, GLP-1R agonist inactive, GLP1R inv ag inactive and GLP1R cytotox inactive.
`COc1ccc(Cn2c(C3CCCCC3)nc3c(c(=O)c4ccccc4n3C)c2=O)cc1` gave TRHR PAM inactive, PTHR1 ag inactive, GLP-1R agonist inactive, GLP1R inv ag inactive, GLP1R cytotox inactive and TRHR agonist inactive.
For CCCNS(=O)(=O)c1ccc(Oc2ncc(C(F)(F)F)cc2Cl)cc1 the results were TRHR PAM inactive, PTHR1 ag inactive, GLP-1R agonist inactive, GLP1R inv ag 11µM, GLP1R cytotox inactive and TRHR agonist inactive.
Screening Cc1ccc(CNc2nc3ccc(C)cc3n3cnnc23)cc1 returned TRHR PAM inactive, PTHR1 ag inactive, GLP-1R agonist inactive, GLP1R inv ag inactive, GLP1R cytotox inactive and TRHR agonist inactive.
For COCCn1c(C)cc(C(=O)COC(=O)c2cccc(O)c2)c1C the results were TRHR PAM inactive, PTHR1 ag inactive, GLP-1R agonist inactive, GLP1R inv ag 0.89µM, GLP1R cytotox inactive and TRHR agonist inactive.
